Compounds without any hit were thinned out: in the full panel of roughly 83,000, 20% have a hit.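 Interpretation: 100, growth as untreated; towards 0, rising growth inhibition; 0, no net growth; 0 to -100, cell death. Compounds scoring below 10 were considered active.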 A number with no mark means an inactive call. Activity calls are given as the source filed them.
Columns and labels:
Assay in all cases: NCI-60 one-dose screen, 48 h (100 = growth as untreated, 0 = no growth, -100 = all killed)
Details in all cases: 10 µM unless noted
EKVX NSCLC = test system: EKVX NSCLC
SN12C renal = test system: SN12C renal
UO-31 renal = test system: UO-31 renal
TK-10 renal = test system: TK-10 renal
ACHN renal = test system: ACHN renal
CAKI-1 renal = test system: CAKI-1 renal
A498 renal = test system: A498 renal
CCRF-CEM leukemia = test system: CCRF-CEM leukemia
MOLT-4 leukemia = test system: MOLT-4 leukemia
SR leukemia = test system: SR leukemia
RPMI-8226 leukemia = test system: RPMI-8226 leukemia
OVCAR-8 ovarian = test system: OVCAR-8 ovarian
OVCAR-5 ovarian = test system: OVCAR-5 ovarian
OVCAR-4 ovarian = test system: OVCAR-4 ovarian
SK-OV-3 ovarian = test system: SK-OV-3 ovarian
IGROV1 ovarian = test system: IGROV1 ovarian
NCI/ADR-RES ovarian = test system: NCI/ADR-RES ovarian
OVCAR-3 ovarian = test system: OVCAR-3 ovarian
HS 578T breast = test system: HS 578T breast
SK-MEL-2 melanoma = test system: SK-MEL-2 melanoma

| SMILES | growth (EKVX NSCLC) | growth (SN12C renal) | growth (UO-31 renal) | growth (TK-10 renal) | growth (ACHN renal) | growth (CAKI-1 renal) | growth (A498 renal) | growth (CCRF-CEM leukemia) | growth (MOLT-4 leukemia) | growth (SR leukemia) | growth (RPMI-8226 leukemia) | growth (OVCAR-8 ovarian) | growth (OVCAR-5 ovarian) | growth (OVCAR-4 ovarian) | growth (SK-OV-3 ovarian) | growth (IGROV1 ovarian) | growth (NCI/ADR-RES ovarian) | growth (OVCAR-3 ovarian) | growth (HS 578T breast) | growth (SK-MEL-2 melanoma) |
| --- | --- | --- | --- | --- | --- | --- | --- | --- | --- | --- | --- | --- | --- | --- | --- | --- | --- | --- | --- | --- |
| CC(C)(C)c1ccc(O)c(-c2ccccc2)c1 | 103% | 109% | 110% | 99.5% | 102% | 86.7% | 121% | 97.1% | -54.2% (active) | 57.7% | 97.1% | 107% | 111% | 127% | 114% | 108% | 106% | – | – | – |
| CCCCCCCCCCCCSC(=N)N | – | 51.3% | -27.2% (active) | 87.4% | -12.6% (active) | -7.66% (active) | 80.8% | -22.8% (active) | -37.1% (active) | -32.1% (active) | -42.2% (active) | -60.6% (active) | 37.4% | 33.1% | 79% | -15.2% (active) | 35.6% | 14.4% | 92.1% | – |
| CC1(C)CCCC2=C1C(=O)N(SC(Cl)(Cl)Cl)C2=O | – | 93.4% | 79.1% | – | 82.9% | 92.4% | 120% | 40.5% | 21% | 77.2% | 91.9% | 102% | 103% | 98.2% | 93.7% | 103% | 105% | 104% | 102% | – |
| CN(C)c1ccc(/C=C/c2sc3ccc4ccccc4c3[n+]2C)cc1 | -13.6% (active) | -54.3% (active) | 15.9% | -42.1% (active) | -49.3% (active) | -10.9% (active) | -20.8% (active) | -8.92% (active) | -26.7% (active) | -30.7% (active) | -26.6% (active) | -31.1% (active) | -27.3% (active) | -19.9% (active) | -23.7% (active) | -11.2% (active) | 34% | -63% (active) | -29.1% (active) | – |
| Oc1ccc2ccccc2c1N=Nc1ccccn1 | 22.2% | 35.4% | 33.1% | 6% (active) | 11.9% | 11.7% | 79.9% | – | 11.4% | 8.18% (active) | – | 15.6% | 46.8% | -6.48% (active) | 33.6% | 25% | 0.488% (active) | 20.7% | – | – |
| CCCN(CCC)C(=O)c1ccc(C)cc1 | 89.2% | 97.9% | 94.1% | 99.6% | 102% | 99.2% | 27% | 85.7% | 101% | 95% | 93.3% | 103% | 95.3% | 110% | 94.9% | 106% | 100% | 109% | 84.1% | – |
| Cc1ccc(Nc2ccc(O)c3c2C(=O)c2c(O)ccc(Nc4ccc(C)cc4)c2C3=O)cc1 | – | 106% | 82.7% | – | 100% | 92.9% | 97.4% | 95.5% | 109% | 108% | 96.6% | 91.4% | 106% | 111% | 108% | – | 107% | 113% | 103% | 118% |
| O=C(C[P+](c1ccccc1)(c1ccccc1)c1ccccc1)c1ccccc1 | 88.5% | 87.9% | 71.8% | – | 94.3% | 84.5% | 79.8% | 90.5% | 92.3% | 90.4% | 92.6% | 95.9% | 89.6% | 83.9% | 104% | 89.5% | 82.8% | 93.8% | 96.9% | – |
| COC(=O)Nc1nc2ccc(C3(c4ccc(F)cc4)OCCO3)cc2[nH]1 | – | 41.4% | 55.4% | 47.2% | 41.9% | 40.8% | 4.58% (active) | 5.57% (active) | 21.8% | 25.2% | 10.4% | 21.1% | 47.5% | 68.4% | 22% | 29.8% | 24.2% | 4.74% (active) | 37.7% | – |

— PubChem BioAssay (NCI)
